A selection: hits, their analogues and other compounds. The true share with any hit is near 2.3%.
CHO-K1 Ca ag – counter-screen for M1 agonists: effect in parental CHO-K1 cells; 360,000 compounds, 0.48% hits; AID 602248; activation, % at 3 µM; Fluo-8 calcium fluorescence; scaled to maximal ATP response, vehicle zero; in the data active = activation above about 15%;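 also: untransfected CHO-K1 host cells lacking M1 receptor as counterscreen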
CHRM1 agonist – agonists of human M1 muscarinic receptor; P11229; CHO-K1 hM1, Fluo-8 calcium fluorescence, agonist mode; 0% DMSO, 100% acetylcholine EC100; activation, % at 3 µM; 360,000 compounds, 0.33% hits; AID 588814;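 active = activation above the run's mean compound activation plus 3 SD, cut at about 16% in these data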;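 also: peak over basal fluorescence ratio within a 140 s kinetic read after compound addition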
Target sequence (P11229 whole entry, looked up): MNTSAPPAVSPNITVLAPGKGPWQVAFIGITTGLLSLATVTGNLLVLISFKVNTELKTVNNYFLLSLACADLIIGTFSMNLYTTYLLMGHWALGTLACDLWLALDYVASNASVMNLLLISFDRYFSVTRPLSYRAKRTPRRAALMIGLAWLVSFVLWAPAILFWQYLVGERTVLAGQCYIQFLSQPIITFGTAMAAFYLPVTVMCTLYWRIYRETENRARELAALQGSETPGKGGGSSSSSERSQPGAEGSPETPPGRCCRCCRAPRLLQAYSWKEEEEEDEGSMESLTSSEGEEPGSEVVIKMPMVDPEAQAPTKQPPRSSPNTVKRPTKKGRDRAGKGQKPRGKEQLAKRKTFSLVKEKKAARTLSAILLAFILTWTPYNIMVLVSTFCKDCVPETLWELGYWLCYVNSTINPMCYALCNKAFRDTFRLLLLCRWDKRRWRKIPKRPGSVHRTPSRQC
CHO-K1 Ca antag – M1 antagonist counterscreen hit in parental CHO-K1 cells | ATP-induced calcium, Fluo-8 fluorescence | inhibition, % at 3 µM | 360,000 compounds, 0.6% hits;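 active = inhibition above a per-plate cutoff, the plate's mean sample inhibition plus 3 SD, cut at about 24% in these data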;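 also: 0% = DMSO plus EC80 ATP and 100% = DMSO alone without ATP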
CHO-K1 Ca PAM – M1 PAM counterscreen hit in parental CHO-K1 cells; ATP EC20, Fluo-8 calcium fluorescence; 0% at ATP EC20, 100% at ATP max; activation, % at 3 µM; 360,000 compounds, 0.02% hits; AID 602247;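 active = activation above the run cutoff, the mean activation of all test compounds plus 3 SD, cut at about 40% in these data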;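 also: peak over basal fluorescence ratio in a 140 s read after ATP addition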
CHRM1 antagonist – human CHRM1 antagonism. CHO-K1 hM1, Fluo-8 calcium fluorescence, ACh EC80 antagonist. inhibition, % at 3 µM. 360,000 compounds, 1.3% hits. AID 588852;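 active = percent inhibition above its own plate's cutoff, namely the mean of that plate's compound wells plus 3 SD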;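 also: peak over basal fluorescence ratio during 140 s after agonist addition; 0% = ACh EC80 plus DMSO and 100% = DMSO alone without agonist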
CHRM1 PAM – positive allosteric modulators of human M1 muscarinic receptor; P11229; CHO-K1 hM1, Fluo-8 calcium fluorescence, ACh EC20; 0% = ACh EC20, 100% = maximal ACh; activation, % at 3 µM; 360,000 compounds, 0.088% hits; AID 588819; in the data active = activation above about 19%, passing the limit was not always enough
Active calls of the source: *; . = no result shown.

SMILES | CHO-K1 Ca ag | CHRM1 agonist | CHO-K1 Ca antag | CHO-K1 Ca PAM | CHRM1 antagonist | CHRM1 PAM
CCC(=O)N1CCN(c2ccc(NC(=S)NC(=O)COc3ccccc3)cc2)CC1 | 15 | 2 | 2 | -5 | 30* | -16
CNc1cncc(-c2cccnc2)n1 | 0 | -1 | -9 | 19 | -15 | 12
CN1CCN(CCNC(=O)c2ccc3nc(-c4ccc(F)cc4)c(-c4ccc(F)cc4)nc3c2)CC1 | 2 | -5 | -15 | 20 | 45* | -21
COc1ccc(-c2cc(C)no2)cc1S(=O)(=O)NCC1CCN(Cc2cc(C)ccc2C)CC1 | 3 | -5 | -17 | 6 | 51* | -25
Cc1ccc(S(=O)(=O)c2cccc(S(=O)(=O)N3CCCC3)c2)cc1S(=O)(=O)N1CCCC1 | 6 | -1 | 6 | 15 | 55* | -20
Cc1ccc([C@H]2C(C(=O)O)=CC[C@@H](c3ccc(C)cc3)N2S(=O)(=O)c2ccccc2C)cc1 | 0 | -7 | -12 | 6 | -13 | 5
COc1cc(/C=C2\SC(=S)N(CCCCC(=O)O)C2=O)ccc1OS(=O)(=O)c1ccc(C)cc1 | 7 | 8 | -3 | 2 | 3 | 16
O=S(=O)(/N=C(/Nc1ccccn1)c1ccccc1)c1ccc(F)cc1 | 0 | -2 | -6 | 5 | -3 | 3
Cn1cnc2c1c(=O)n(CC(O)CO)c(=O)n2C (centres undefined) | 0 | 0 | 6 | 2 | 29* | -9
C/C=C(\C)C(=O)OC1[C@H](OC(C)=O)C2(CO)C(CC1(C)C)C1=CCC3C4(C)CCC(O[C@@H]5O[C@H](C(=O)O)[C@@H](O[C@@H]6O[C@H](CO)[C@@H](O)[C@H](O)[C@H]6O)[C@H](O)[C@H]5O[C@H]5O[C@H](CO)[C@@H](O)[C@H](O)[C@H]5O)[C@](C)(CO)C4CCC3(C)[C@]1(C)C[C@H]2O (some centres undefined) | 98* | 93* | 102* | -19 | 104* | -37
O=c1sc2ccccc2c(N2CCCC2)c1[N+](=O)[O-] | 0 | 3 | 1 | 4 | -8 | 8
CC(=C/c1ccccc1)/C=N/n1cnnc1 | 2 | 22* | 1 | 15 | 0 | 1
CCCc1cc2c(cc1NC(=O)c1ccccc1C)OCO2 | 0 | -1 | 0 | 10 | -18 | 12
CCCS(=O)(=O)N1CCCC(C(=O)c2ccccc2OC)C1 (centres undefined) | 2 | 0 | -5 | 17 | 2 | 1
CC(=O)N(c1ccccc1)c1ccccc1[N+](=O)[O-] | 2 | -3 | 0 | -4 | -4 | -1
O=C1/C(=C\c2cc([N+](=O)[O-])ccc2O)SC(=S)N1Cc1ccc(Cl)cc1 | 7 | 23* | 7 | -6 | 36* | -13
NC(=O)c1ccsc1NC(=O)COC(=O)CCc1ccccc1 | 16* | 6 | 6 | -4 | 23 | -18
CC(CCc1ccccc1)NC(=O)c1ccccc1Cl (centres undefined) | 1 | -1 | -8 | 17 | -11 | 8
CCC(C)Sc1cccc(-c2nc3cc(C)ccn3c2NCc2ccccc2)c1 (centres undefined) | 0 | -8 | -6 | 11 | 43* | -20
Cc1ccc(NC(=O)COC(=O)c2cccc(C)c2[N+](=O)[O-])cc1S(=O)(=O)N1CCCCC1 | 9 | -2 | 3 | -2 | 28* | -12
Nc1nc(Nc2ccccc2F)sc1C(=O)c1ccccc1 | 10 | 17* | -21 | 13 | -3 | 11
COc1cccc(NC(=O)C(c2ccccc2)N2CCN(CC(=O)N3CCOCC3)CC2)c1 (centres undefined) | 0 | -1 | -13 | 20 | -3 | 7
CCN(CC)S(=O)(=O)c1cc(NC(=O)c2cc(-c3ccccn3)nc3ccccc23)ccc1C | 5 | -1 | -1 | 10 | 30 | -8
Cc1nn(S(=O)(=O)c2cccs2)c(C)c1Sc1ccc([N+](=O)[O-])cc1 | 4 | -4 | 1 | 8 | 28* | -19
CCN1C(=O)S/C(=C/c2c(OCc3ccc(C(=O)O)cc3)ccc3ccccc23)C1=O | 2 | 29* | -10 | 19 | 0 | 16
SMILES | CHO-K1 Ca ag | CHRM1 agonist | CHO-K1 Ca antag | CHO-K1 Ca PAM | CHRM1 antagonist | CHRM1 PAM
NC(=O)CC(NC(=O)Cc1cccc2ccccc12)c1ccc(NC2CCN(Cc3ccccc3)CC2)c([N+](=O)[O-])c1 (centres undefined) | 0 | -14 | 4 | 3 | 11 | -14
CC1CC(C)(C)OC(C[N+]2(C)CCCCC2)O1 (centres undefined) | 2 | -6 | -13 | 25 | 35* | -15
CN(C)CCCN1c2ccccc2CCc2ccccc21 | 1 | -6 | 5 | 7 | 87* | -25
Cc1c(C(=O)NCc2ccc3c(c2)OCCO3)sc(=O)n1Cc1ccc2c(c1)OCO2 | 1 | -4 | 12 | -11 | -9 | -1
Cc1ccc(S(=O)(=O)c2nc(-c3ccc(F)cc3)oc2N2CCOCC2)cc1 | 1 | -2 | -10 | 3 | -8 | 6
Cc1cc(/C=C2\C(=N)N3C(SCc4ccccc4)=NSC3=NC2=O)c(C)n1Cc1ccccc1 | 3 | -4 | -4 | 15 | -5 | 5
CCOC(=O)c1sc(NC(=O)COC(=O)C(CCSC)NC(C)=O)nc1C (centres undefined) | 0 | -8 | 6 | 15 | -7 | 5
NC(=O)c1ccsc1NC(=O)CN1CCN(S(=O)(=O)c2ccccc2C(F)(F)F)CC1 | 16* | 4 | -14 | 13 | 24 | -15
CCN(CC)S(=O)(=O)c1cccc(NC(=O)COC(=O)c2cc(=O)c3ccccc3o2)c1 | 0 | -2 | -3 | 16 | 2 | 1
Cc1ccc(N(CC(=O)NC2CCCC2)C(=O)CCC(=O)Nc2nc(C)cs2)cc1 | 2 | 6 | -12 | 10 | -21 | 19
CC(O)(c1cccnc1)c1nc(-c2ccc(F)c(Cl)c2)cs1 (centres undefined) | 7 | 2 | 15 | -12 | 24 | -16
CSc1ncccc1C(=O)NC(C)C1CC2CCC1C2 (centres undefined) | 0 | -3 | 2 | 2 | -2 | -3
C1CCc2c(nc3nnnn3c2NCC2CC2)C1 | 1 | -4 | -9 | 8 | -13 | 10
COCCNC(=O)CN1C(=O)CSc2cc(S(=O)(=O)N3CCCCCC3)ccc21 | 0 | -1 | 35* | -10 | -9 | 8
OCCNc1nc(NCCC2=CCCCC2)nc(N2CCOCC2)n1 | 1 | 2 | 24* | 15 | 2 | 6
CCOc1ccc(NS(=O)(=O)c2ccc(C(=O)N(C)CC(=O)Nc3ccc(OC)cc3)cc2)cc1 | 0 | -1 | 5 | -10 | -8 | 6
CC(C)(C)c1ccccc1OCCN1CCCC1 | 2 | -9 | -2 | 24 | 43* | -22
O=C1C2CCCCN2C(=O)N1CCCCN1CCN(c2ccc([N+](=O)[O-])cc2)CC1 (centres undefined) | 16* | -3 | 4 | 14 | 1 | 1
O=C(NCCc1ccc2c(c1)OCO2)Oc1ccccc1 | 2 | . | -3 | 7 | . | .
O=C(NCC1CCCN1S(=O)(=O)c1cccs1)c1ccc(Cl)cc1 (centres undefined) | 0 | -3 | 0 | 0 | -23 | 11
CSc1nc2c(c(=O)[nH]1)C(c1ccc(Br)cc1)CC(=O)N2 (centres undefined) | 16* | -3 | 8 | 6 | -5 | 13
COc1ccc([C@H]2C[C@H](n3cc(COC(=O)c4ccccc4)nn3)[C@@H](O)CN2C(=O)c2cccs2)cc1 | 1 | -1 | 7 | -2 | -7 | -1

Screens as filed in PubChem BioAssay.
